Screening data as filed in PubChem BioAssay.
Fam108B inh – mouse Fam108B serine hydrolase inhibitors, primary screen, counter-screen for RBBP9 inhibitor project, biochemical, fluorescence polarization | recombinant Fam108B, FP-Rh probe fluorescence polarization | inhibition, % at 9.51 µM | 300,000 compounds, 0.33% hits | AID 1947, 2009;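 active = inhibition above the screen mean inhibition plus 3 SD, computed separately per campaign, cut at about 18% in these data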;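 note: inhibitors lower polarization as less probe binds the enzyme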
PME-1 primary – PME-1 inhibitors via competitive probe labeling, primary screen, biochemical, fluorescence polarization, FP-Rh probe, HTS. Protein phosphatase methylesterase 1 (Homo sapiens), Q9Y570. recombinant PME-1. inhibition, % at 5.9 µM. 320,000 compounds, 0.53% hits. AID 2130, 2009;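 active = inhibition above the campaign mean of all compounds plus 3 SD, cut at about 26% in these data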;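 note: competitive labeling of PME-1 active site by serine hydrolase directed probe; 0% = PME-1 with DMSO and 100% = wells lacking PME-1 enzyme; inhibitors block probe labeling so polarization falls and inhibition rises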
pPAFAH inh – pPAFAH enzyme inhibitors, primary screen, biochemical, fluorescence polarization, human | inhibition, % at 3.39 µM | recombinant pPAFAH, FP-rhodamine probe fluorescence polarization | 330,000 compounds, 1.5% hits | Platelet-activating factor acetylhydrolase (Homo sapiens), Q13093;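 active = inhibition above the mean inhibition across the screen plus 3 SD, cut at about 25% in these data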;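 note: inhibitors block binding of the rhodamine activity-based probe so polarization drops; 0% = enzyme with DMSO and 100% = wells lacking pPAFAH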
PAFAH2 FP inh – PAFAH2 enzyme inhibitors, primary screen, biochemical, fluorescence polarization, human. 340,000 compounds, 0.99% hits. Platelet-activating factor acetylhydrolase 2, cytoplasmic (Homo sapiens), Q99487. recombinant PAFAH2, FP-rhodamine activity probe. AID 492956, 2010. inhibition, % at 3.39 µM;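 active = inhibition above the mean over all tested compounds plus 3 SD, cut at about 30% in these data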;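 note: inhibitors block probe labeling of enzyme so polarization drops; 0% = enzyme with DMSO and 100% = wells lacking PAFAH2 protein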
PAFAH1B3 FP inh – PAFAH1B3 enzyme inhibitors, primary screen, biochemical, fluorescence polarization, human. Platelet-activating factor acetylhydrolase IB subunit alpha1 (Homo sapiens), Q15102. recombinant PAFAH1B3, FP-rhodamine probe. inhibition, % at 3.39 µM. 340,000 compounds, 0.28% hits. AID 492972, 2010;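 active = inhibition above the screen-wide average of all tested compounds plus 3 SD, cut at about 25% in these data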;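 note: 0% = enzyme with DMSO only and 100% = wells lacking PAFAH1B3 protein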
Target sequence (Q15102 whole entry, looked up): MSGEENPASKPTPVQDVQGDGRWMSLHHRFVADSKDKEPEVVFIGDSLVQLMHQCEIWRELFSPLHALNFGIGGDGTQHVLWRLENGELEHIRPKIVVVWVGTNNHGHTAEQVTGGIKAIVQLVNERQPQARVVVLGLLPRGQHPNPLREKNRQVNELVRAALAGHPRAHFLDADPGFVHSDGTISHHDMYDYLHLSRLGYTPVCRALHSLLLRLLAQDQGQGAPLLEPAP
PAFAH1B2 inh – PAFAH1B2 enzyme inhibitors, primary screen, biochemical, fluorescence polarization, human | Platelet-activating factor acetylhydrolase IB subunit alpha2 (Homo sapiens), P68402 | recombinant PAFAH1B2, FP-rhodamine activity probe | inhibition, % at 3.39 µM | 340,000 compounds, 1.2% hits | AID 492953, 2010;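 active = inhibition above the mean of all tested compounds plus 3 SD, cut at about 24% in these data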;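 note: 0% = enzyme with DMSO and 100% = wells lacking PAFAH1B2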
Target sequence (P68402 whole entry, looked up): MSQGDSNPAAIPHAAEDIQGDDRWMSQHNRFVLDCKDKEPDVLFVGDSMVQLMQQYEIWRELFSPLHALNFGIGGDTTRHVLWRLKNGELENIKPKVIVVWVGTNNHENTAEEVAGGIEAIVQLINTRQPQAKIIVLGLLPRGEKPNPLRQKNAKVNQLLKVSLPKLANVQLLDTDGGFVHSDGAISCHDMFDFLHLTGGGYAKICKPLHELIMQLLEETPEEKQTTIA
Fam108b confirm – mouse Fam108b serine hydrolase inhibitors, confirmation, counter-screen for RBBP9 inhibitor project, biochemical, fluorescence polarization, triplicate. inhibition, % at 9.51 µM. shares compounds with Fam108B inh. AID 1978, 2009. 930 compounds, 44% hits. recombinant Fam108b, FP-Rh probe fluorescence polarization;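 active = inhibition above a limit from the primary screen, the mean over all compounds plus 3 SD, cut at about 19% in these data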;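 note: 0% = median of active Fam108b wells and 100% = catalytically dead S170A mutant; inhibitors free the probe so polarization falls as inhibition rises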
Fam108b inh – inhibition of mouse Fam108b by HTS hits, late-stage follow-up, biochemical, gel-based ABPP, soluble recombinant form; shares compounds with Fam108B inh; fluorophosphonate probe; inhibition, % at 20 µM; 260 compounds, 44% hits; AID 588649, 2011; in the data active = inhibition above about 40%
The depositor's hits bear a star; / = no result shown. A selection: hits, their analogues and other compounds. The true share with any hit is near 2.8%.

SMILES	Fam108B inh	PME-1 primary	pPAFAH inh	PAFAH2 FP inh	PAFAH1B3 FP inh	PAFAH1B2 inh	others
NP(=O)(OCCCc1ccccc1)Oc1ccc(Cl)cc1 (centres undefined)	1.2	10.0	2.5	12.0	-0.7	94.9*
O=C(Cc1ccccc1)NC(Cc1ccc(Cl)cc1)C(=O)O (centres undefined)	1.2	-2.1	-0.4	-3.9	5.5	38.1*
O=c1c2ccccc2nc(/C=C/c2ccccc2)n1-c1ccc(O)cc1	-9.4	-6.3	-0.5	-0.6	-2.7	0.9
O=C(O)CCn1cc(C=C2C(=O)NC(=O)NC2=O)c(-c2ccc(Br)cc2)n1	0.4	1.6	11.0	-4.0	5.7	33.2*
CCC(=O)c1cn(Cc2ccccc2)c2ccccc12	4.1	3.2	2.0	-5.6	14.0	8.9
Cc1ccc(Cl)cc1-n1c(O)c(C=NCCCN2CCOCC2)c(=O)[nH]c1=O	-0.5	-1.9	3.1	-1.2	7.9	-1.8
C[C@H]1CCCC(=O)CCCCCc2cc(O)cc(O)c2C(=O)O1	-3.8	-5.1	-0.8	-13.6	-0.3	-1.4
N#Cc1ccccc1Cn1cc(C(=O)C2CC2)c2ccccc21	6.1	62.7*	5.3	-6.6	7.5	0.9
CCCCn1c(C)c(C(=O)OCC)c2c(CN3CCCC3)c(O)ccc21	45.6*	27.5*	27.4*	4.9	-6.6	-4.7	Fam108b confirm=1.5
CCN(CC)c1ccc(N=Cc2c(O)n(-c3ccc(OC)cc3)c(=O)[nH]c2=O)cc1	-2.0	-1.7	25.4*	0.8	4.7	1.1
CNCC1(c2ccccc2)CCCC1	2.3	1.8	-1.9	-1.8	6.9	3.1
COC(=O)C1=C(c2cccc(OCc3ccccc3)c2)C[C@@H]2CC[C@H]1N2C(=O)NCCCc1ccccc1	/	-1.6	30.5*	-13.1	-8.3	4.2
Cn1c(O)c(C(=N)COc2ccccc2)c(=O)n(C)c1=O	-0.9	-0.6	1.8	-4.0	4.7	1.5
O=C(c1ccc2c(c1)OCO2)N1CCC2(CC1)OCCO2	-1.4	-1.8	1.8	1.3	2.0	-1.8
CN(C)C(=O)CSc1nnc([C@@H](N)Cc2ccccc2)o1	1.1	-1.0	1.9	7.3	4.8	5.0
Cn1cc(C(=O)OCC(=O)NC2CCCCC2)c2ccccc21	/	5.2	33.0*	71.8*	2.9	5.4
O=C(N/N=C/c1c(O)n(Cc2ccc(F)cc2)c(=S)[nH]c1=O)c1ccncc1	-7.5	-20.3	15.8	-7.4	-8.5	41.7*
Cn1c(O)c(C(=Nc2ccccc2)SCc2ccc(Cl)cc2)c(=O)n(C)c1=O	-0.9	-0.1	3.9	11.6	5.5	25.8*
CNC(=O)Oc1ccc(C(=O)N2c3ccccc3NC(=O)C2C)cc1 (centres undefined)	-0.5	-0.1	7.2	-1.8	10.6	47.5*
O=C(COC(=O)Cc1ccccc1)NNC(=O)c1ccc([N+](=O)[O-])cc1	/	1.0	27.7*	3.3	-0.1	1.1
Cn1ncnc2c(=O)n(C)c(=O)nc1-2	78.4*	43.7*	4.5	59.1*	74.5*	51.0*
O=C(c1ccc(N2CCCCCC2)c([N+](=O)[O-])c1)N1CCC2(CC1)OCCO2	-1.6	3.7	33.1*	10.7	8.7	3.6
CN1CCc2c(c(N3CCCCC3)nc3n[nH]c(N)c23)C1	0.1	0.1	1.2	-6.2	11.8	-0.9
O=C(O)c1c[nH]c2ccc(S(=O)(=O)N(CCCl)CCCl)cc12	2.0	5.1	-6.6	15.1	4.6	37.3*
COc1ccc(OC)c(CN2CCN(C(=O)Cc3ccccc3)CC2)c1	-0.2	-0.9	3.7	-8.3	3.3	4.1
SMILES	Fam108B inh	PME-1 primary	pPAFAH inh	PAFAH2 FP inh	PAFAH1B3 FP inh	PAFAH1B2 inh	others
CC(=O)N1Cc2cnnn2-c2ccccc2C1(C)C#N (centres undefined)	/	/	/	4.1	0.7	3.3
O=P(Oc1ccccc1)(Oc1ccccc1)C(Nc1ccccc1)c1ccccc1 (centres undefined)	-0.5	3.6	5.5	2.9	-7.4	1.8
C=CC(=O)NCNC(=O)C=C	/	-4.3	-1.0	-6.7	8.7	5.0
O=C(Cc1ccc(N(CCCl)CCCl)cc1)NC(Cc1ccc(Cl)cc1)C(=O)O (centres undefined)	7.7	2.5	5.5	5.4	5.6	59.7*
NP(=O)(OCCCc1ccccc1)Oc1ccccc1Cl (centres undefined)	2.0	59.4*	6.1	66.9*	44.6*	92.4*
Cc1ccccc1N1C(=O)/C(=C/c2ccco2)C(=O)NC1=S	77.1*	16.8	91.3*	/	/	/	Fam108b confirm=67.7*;Fam108b inh=70.0*
CC(C)(C)C(=O)c1cn(Cc2ccccc2)c2ccccc12	1.1	1.1	4.7	1.5	-3.6	8.0
O=C(O)CCn1cc(C=C2C(=O)NC(=S)NC2=O)c(-c2cccc(Cl)c2)n1	-2.4	-2.4	1.4	-3.0	-0.9	6.5
CN(C)[C@@H]1C(=O)C(C(N)=O)=C(O)[C@@]2(O)C(=O)C3=C(O)c4c(O)cccc4[C@@](C)(O)[C@H]3C[C@@H]12	52.3*	-9.0	73.5*	/	/	/	Fam108b confirm=55.4*
CCC(=O)c1cn(Cc2ccccc2C#N)c2ccccc12	-4.8	35.2*	7.5	2.6	3.4	4.4
O=C1NC(=S)SC1=Cc1ccc(N(CCCl)CCCl)cc1	/	/	/	9.3	5.8	28.3*
CN1C(=O)NC(=O)/C(=C/c2ccc([N+](=O)[O-])o2)C1=O	4.2	-5.2	11.8	/	/	/
CN(C)C1(CNC(=O)Cc2ccccc2F)CCCCC1	-2.0	-2.7	2.7	1.2	8.8	0.3
C[C@@H](N)Cc1cnc[nH]1	-6.9	-3.1	-2.7	-5.8	2.9	-2.2
CC(C)CCOP(N)(=O)Oc1ccccc1 (centres undefined)	1.9	-9.5	-9.1	6.9	3.3	10.3
COC(=O)C1=C(c2cccc(C#N)c2)C[C@@H]2CC[C@H]1N2C(=O)NCCc1ccccc1	/	1.1	0.1	3.8	16.1	2.4
